This note sets out measurements from PubChem BioAssay (Tox21).

The structures appear in SMILES notation. A number with no mark means an inactive call. Inconclusive results are not listed. Active and inactive are the calls of the source. Unless noted, the call rests on the fitted dose curve; in most records, active means well fitted curve in the direction sought with a large enough effect in the repeat runs; inconclusive means weak or mixed curves; inactive means no such curve, though single readings can be large; an effect the other way counts as inactive or inconclusive.

Assay [1] is described as follows: qHTS assay for small molecules that induce genotoxicity in human embryonic kidney cells expressing luciferase-tagged ATAD5 (AID 651632). Further: nearly all actives have a fitted effect of over 15% in size. An outline of the steps: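 Quantitative HTS in HEK293T expressing luciferase-tagged ATAD5, whose levels rise upon DNA damage. Exposure ran 16 hr at 37C and 5% CO2, with luminescence read 30 min after Amplite addition at room temperature.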

Assay [2] is described as follows: qHTS assay for small molecule agonists of the p53 signaling pathway - cell viability (AID 651633; calls by dose curve;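 further: p53RE-bla HCT reporter cells with a stable beta-lactamase p53 reporter; nearly all actives have a fitted effect of over 30% in size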). In outline:
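p53RE-bla cells, seeded at 4,000 per well and rested 5 h at 37 C/5% CO2, received compounds in DMSO for 16 h at 37 C. CellTiter-Glo was then added, and luminescence was read after 30 min at room temperature to gauge cytotoxicity.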

Assay [3] is described as follows: qHTS assay for small molecules that induce genotoxicity in human embryonic kidney cells expressing luciferase-tagged ATAD5 - cell viability (AID 651634; calls by dose curve; further: nearly all actives have a fitted effect of over 25% in size). In outline:
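After 15.5 hr incubation with compound at 37C, 5% CO2, HEK293T ATAD5-luciferase cells received CellTiter-Fluor reagent; fluorescence intensity was quantified following 30 min at 37C.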
(qHTS replaces the single test concentration by a dilution series.)

Assay [4] in a line: qHTS assay for small molecule disruptors of the mitochondrial membrane potential (AID 720635). Further: potency means the concentration at half of the fitted maximal effect. An outline of the steps: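 HepG2 cells (2,000/well) attached overnight at 37C, then took compound for 1 hr at 37C, 5% CO2. Mito-MPS dye was added for 30 min; fluorescence was read at 490/535 nm (monomers) and 540/590 nm (aggregates).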
Assay [5] is described as follows: qHTS assay to test for compound auto fluorescence at 590 nm (red) in HepG2 cells (AID 720674). In outline:
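Compound auto-fluorescence is scored relative to Rose Bengal sodium, measured at 540/590 nm in live HepG2 cultures after 1 hr compound contact (37 C, 5% CO2).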

Assay [6] is described as follows: qHTS assay to test for compound auto fluorescence at 460 nm (blue) in HEK293 cells (AID 720678). In outline: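 Auto fluorescence in the blue band was quantified as triamterene equivalency. HEK293 cells were seeded at 2,000/well, dosed after a 4-5 hr attachment, and kept overnight at 37C before the 405/460 nm reading.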
The nature of assay [7]: qHTS assay to test for compound auto fluorescence at 590 nm (red) in HEK293 cells (AID 720679). An outline of the steps:
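Autofluorescence equivalency to Rose Bengal sodium, 540/590nm, in HEK293 cells exposed overnight to 23 nL compound per well.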

Assay [8] in a line: qHTS assay to test for compound auto fluorescence at 535 nm (green) in HEK293 cells (AID 720680).
Assay [9] can be described thus: qHTS assay to test for compound auto fluorescence at 460 nm (blue) in HEK293 cell free culture (AID 720681). An outline of the steps: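 Test compounds were pinned into cell-free culture medium (DMEM with 10% FBS) and fluorescence was read directly at Ex/Em 405/460 nm. Signals were expressed as fluorescence equivalents of triamterene, with DMSO vehicle as control.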

A short description of assay [10]: qHTS assay to test for compound auto fluorescence at 535 nm (green) in HEK293 cell free culture (AID 720682). An outline of the steps: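 Cell-free medium (DMEM, 10% FBS) receives compound or DMSO by pintool. Plate read directly at Ex 485/Em 535 nm. Signal converted to fluorescein equivalency.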
Assay [11] can be described thus: qHTS assay to test for compound auto fluorescence at 590 nm (red) in HEK293 cell free culture (AID 720683). In outline:
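Tox21 10K library compounds were pinned into cell-free DMEM with 10% FBS and fluorescence was read at excitation 540 nm. Activity is expressed as Rose Bengal sodium equivalency.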

A short description of assay [12]: qHTS assay to test for compound auto fluorescence at 590 nm (red) in HepG2 cell free culture (AID 720684). An outline of the steps: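 Ex 540 / Em 590 nm read of compound in cell-free MEM (10% FBS). Rose Bengal sodium reference.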
Assay [13] can be described thus: qHTS assay to test for compound auto fluorescence at 460 nm (blue) in HepG2 cell free culture (AID 720685). An outline of the steps:
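Cell-free plates of MEM plus 10% FBS received 23 nL compound or DMSO vehicle; blue-channel (405/460 nm) intensity scored against triamterene as reference fluorophore.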

Assay [14] in a line: qHTS assay to test for compound auto fluorescence at 535 nm (green) in HepG2 cell free culture (AID 720686).
Assay [15] is described as follows: qHTS assay to test for compound auto fluorescence at 460 nm (blue) in HepG2 cells (AID 720687). An outline of the steps: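 Cells (2,000/well in MEM with 10% FBS) attached overnight at 37 C, then were exposed to compound or DMSO for 1 hr at 37 C, 5% CO2. Fluorescence read at Ex/Em 405/460 nm, expressed as triamterene-equivalent signal.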
For assay [16], the target named is Glucocorticoid receptor (Homo sapiens) (UniProt P04150). The assay is described as follows: qHTS assay to identify small molecule agonists of the glucocorticoid receptor (GR) signaling pathway (AID 720691; active means well fitted activation curve with a large enough effect in the signal ratio in the repeat runs, not every such curve was filed as active; the % refers to the signal ratio). Particulars: GR-bla HeLa, beta-lactamase reporter ratio, 18 h; activation: at 62.4 µM (top of the series) unless noted. In outline:
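Cells: GR-bla HeLa, endogenous GR with stably integrated GRE-beta-lactamase reporter. Treatment 18 h, 37 C, compounds delivered in DMSO. Detection via LiveBLAzer B/G FRET substrate, 2 h RT, fluorescence intensity.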

For assay [17] the target is unchanged. As to the kind of experiment: qHTS assay to identify small molecule antagonists of the glucocorticoid receptor (GR) signaling pathway (AID 720692; active means well fitted inhibition curve with a large enough effect in the signal ratio in the repeat runs, not every such curve was filed as active; the % refers to the signal ratio). In outline:
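Quantitative HTS in antagonist format: HeLa cells expressing endogenous GR and a stably integrated GRE-bla reporter, stimulated with 5 nM dexamethasone (final) alongside test compounds for 18 h.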

Assay [18] is described as follows: qHTS assay to test for compound auto fluorescence at 535 nm (green) in HepG2 cells (AID 720675).
Assay [19] is described as follows: qHTS assay for small molecule disruptors of the mitochondrial membrane potential - cell viability (AID 720634; calls by dose curve;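 further: human HepG2 liver cancer cells; nearly all actives have a fitted effect of over 20% in size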). In outline:
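ATP-based luminescent viability readout (CellTiter-Glo, 30 min, room temperature) in HepG2 cells multiplexed with the m-MPI membrane potential dye; compound exposure lasted 1 hr at 37 C.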
On the % scale 0 is the no-effect control and ±100 the full control effect.

Sequence of Glucocorticoid receptor (Homo sapiens) (P04150 whole entry, looked up): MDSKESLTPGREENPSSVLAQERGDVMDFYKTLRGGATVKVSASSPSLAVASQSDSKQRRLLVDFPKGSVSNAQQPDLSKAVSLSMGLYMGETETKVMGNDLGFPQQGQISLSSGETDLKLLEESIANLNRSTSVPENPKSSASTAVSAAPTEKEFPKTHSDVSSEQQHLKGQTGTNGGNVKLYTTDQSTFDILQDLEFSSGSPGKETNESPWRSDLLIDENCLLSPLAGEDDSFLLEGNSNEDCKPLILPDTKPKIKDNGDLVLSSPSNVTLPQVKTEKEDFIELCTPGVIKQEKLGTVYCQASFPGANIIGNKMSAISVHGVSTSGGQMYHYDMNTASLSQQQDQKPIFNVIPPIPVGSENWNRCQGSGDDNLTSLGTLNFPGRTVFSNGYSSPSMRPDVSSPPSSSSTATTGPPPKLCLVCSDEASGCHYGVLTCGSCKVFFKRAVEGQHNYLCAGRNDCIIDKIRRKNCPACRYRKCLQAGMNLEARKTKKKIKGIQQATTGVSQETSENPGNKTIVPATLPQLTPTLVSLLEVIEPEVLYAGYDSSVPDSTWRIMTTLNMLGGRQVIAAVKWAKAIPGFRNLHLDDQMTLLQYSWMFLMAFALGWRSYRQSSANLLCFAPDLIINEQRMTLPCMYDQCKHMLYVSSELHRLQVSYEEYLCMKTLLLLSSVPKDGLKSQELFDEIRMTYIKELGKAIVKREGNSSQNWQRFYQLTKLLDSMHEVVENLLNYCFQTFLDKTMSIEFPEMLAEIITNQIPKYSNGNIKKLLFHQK

As to `NC(N)=NCCC[C@H](N)C(=O)O`, the Potency entry in assay [1], in assay [2], in assay [3], in assay [4], in assay [5] and in assay [7] was “inactive” in each case. In addition, the Potency result in [11], in assay [12], in [14], in assay [16] and in [17] was “inactive” throughout. Moreover, the molecule was classed as inactive in [6], in [8], in assay [9], in assay [10], in assay [13] and in assay [15].
`c1cc(CCCc2ccncc2)ccn1`: the Potency result in assay [1], in assay [2], in assay [3], in assay [5], in assay [18] and in assay [11] was “inactive” throughout. Moreover, the Potency result in assay [12], in assay [14] and in [16] was “inactive” throughout. In addition, the molecule was called inactive in assay [6], in [8], in assay [9], in assay [10], in [13] and in [15].
Regarding `CCc1cc(C2=C(C(=O)O)N(c3ccccc3C(F)(F)F)S(=O)(=O)c3ccccc32)cc2c1OCO2`, the Potency result in assay [1], in assay [2], in assay [18], in [7], in [12] and in assay [14] was “inactive” throughout. Further, the Potency result in assay [16] is “inactive”. Further, the Potency in assay [4] was 48 µM (active). The call in assay [6], in assay [8], in assay [9], in assay [10], in assay [13] and in [15] was inactive.
As to `CN(C)CCN(Cc1ccc(Cl)cc1)c1ccccn1`, the Potency result in [1], in assay [2], in [3], in assay [16] and in assay [17] was “inactive” in each case. The fluorescence, relative to Rose Bengal in assay [5] was 0.0058% [at 18.6 µM]. Moreover, the fluorescence, % of fluorescein control in [18] was 0.0171% [at 18.6 µM]; in [14] it was -0.14% [at 18.6 µM]. Moreover, the fluorescence, % of triamterene in assay [6] was 0.037% [at 18.6 µM]. In addition, the fluorescence, % of fluorescent control in assay [7] was -0.0077% [at 18.6 µM]; in assay [13], 0.027% [at 18.6 µM]; in assay [15], -0.0264% [at 18.6 µM]. In addition, in assay [8], the fluorescence, % of fluorescein was 0.0009% [at 18.6 µM]. In assay [10], the activity change was 2e-05% [at 18.6 µM]. For the same molecule, the fluorescence, % of Rose Bengal in assay [12] was 0.0021% [at 18.6 µM].
On to `C=C(C)C(=O)OCC`, for which the Potency entry in assay [1], in [3], in [19], in [4], in [5] and in assay [18] was “inactive” throughout. The Potency result in assay [7], in assay [11], in assay [12], in assay [14], in assay [16] and in assay [17] was “inactive” in each case. In addition, the molecule was classed as inactive in assay [6], in [8], in assay [9], in [10], in assay [13] and in assay [15].
As to `OC(CN1CCC(Cc2ccc(F)cc2)CC1)c1ccc(Cl)cc1` (stereo not given), the Potency entry in assay [1], in assay [2], in assay [3], in assay [19], in assay [5] and in assay [7] was “inactive” each time. Also, the Potency result in assay [11], in assay [12], in assay [14], in [16] and in assay [17] was “inactive” each time. For the same molecule, the molecule was classed as inactive in assay [6], in assay [8], in [9], in assay [10] and in [15].
With `CCCCOC(=O)CCCCCCCC(=O)OCCCC`, the Potency result in assay [1], in assay [2], in [3], in assay [4], in assay [5] and in [18] was “inactive” each time. In addition, the Potency result in [7], in assay [11], in assay [12] and in [14] was “inactive” throughout. Also, the outcome in [6], in assay [8], in assay [10], in assay [13] and in assay [15] was inactive.
